# PMC7862700, “An all-to-all approach to the identification of sequence-specific readers for epigenetic DNA modifications on cytosine”
# Assays:
# Experiment in all cases: DAPPL (digital affinity profiling via proximity ligation, sequencing); 10 mM Tris-HCl pH 7.5, 50 mM NaCl, 1 mM DTT, 4% glycerol, room temperature, 30 min; GST-TFs on glutathione beads, 16-mer random dsDNA library, 0.1% formaldehyde crosslink after washing; high values mean tight binding
# [1] = biological target: T1, FLI1 (Homo sapiens, UniProt Q01543 1-452); conditions: protein: recombinant; tags: N-terminal GST; dsDNA, one strand shown
# T1 sequence: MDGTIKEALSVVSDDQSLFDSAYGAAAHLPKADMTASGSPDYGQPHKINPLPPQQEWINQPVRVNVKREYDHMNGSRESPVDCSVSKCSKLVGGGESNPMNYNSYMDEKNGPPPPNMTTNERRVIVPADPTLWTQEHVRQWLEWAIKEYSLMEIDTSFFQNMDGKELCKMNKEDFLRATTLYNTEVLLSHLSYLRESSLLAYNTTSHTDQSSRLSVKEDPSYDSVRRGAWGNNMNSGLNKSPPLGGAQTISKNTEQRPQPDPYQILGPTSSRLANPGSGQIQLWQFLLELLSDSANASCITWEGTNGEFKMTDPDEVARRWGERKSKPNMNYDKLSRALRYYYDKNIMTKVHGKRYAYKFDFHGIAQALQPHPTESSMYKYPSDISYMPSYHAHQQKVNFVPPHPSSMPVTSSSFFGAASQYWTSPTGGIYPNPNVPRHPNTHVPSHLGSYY
# How it was run: (§1)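 Each value of binding signal is a hexamer's read frequency for a factor divided by the same hexamer's frequency in the tag-only sample. Barcoded, bead-captured GST fusions of human transcription factors made in yeast were pooled with that sample and incubated with 200 nmole of a random double-stranded 16-mer DNA library in Tris/NaCl/DTT/glycerol buffer at room temperature for 30 min. Washing, 0.1% formaldehyde crosslinking, proximity ligation, PCR and Illumina NextSeq500 sequencing followed.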
# [2] = biological target: T2, ELK1 (Homo sapiens, UniProt P19419 1-428); conditions: protein: recombinant; tags: N-terminal GST; dsDNA, one strand shown
# T2 sequence: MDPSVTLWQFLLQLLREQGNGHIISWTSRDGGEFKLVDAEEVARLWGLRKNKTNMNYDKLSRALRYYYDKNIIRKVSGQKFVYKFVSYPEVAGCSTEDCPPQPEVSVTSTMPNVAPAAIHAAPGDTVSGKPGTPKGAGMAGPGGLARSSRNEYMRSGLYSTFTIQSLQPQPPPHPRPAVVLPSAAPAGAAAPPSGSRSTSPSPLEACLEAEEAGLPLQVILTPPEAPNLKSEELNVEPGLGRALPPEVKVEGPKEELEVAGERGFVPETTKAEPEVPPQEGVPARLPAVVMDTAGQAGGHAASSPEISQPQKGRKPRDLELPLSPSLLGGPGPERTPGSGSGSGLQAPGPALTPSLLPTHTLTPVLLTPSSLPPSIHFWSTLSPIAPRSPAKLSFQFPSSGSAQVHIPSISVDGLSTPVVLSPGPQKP
# How it was run: as §1
# [3] = biological target: T3, GABPA (Homo sapiens, UniProt Q06546 1-454); conditions: protein: recombinant; tags: N-terminal GST; dsDNA, one strand shown
# T3 sequence: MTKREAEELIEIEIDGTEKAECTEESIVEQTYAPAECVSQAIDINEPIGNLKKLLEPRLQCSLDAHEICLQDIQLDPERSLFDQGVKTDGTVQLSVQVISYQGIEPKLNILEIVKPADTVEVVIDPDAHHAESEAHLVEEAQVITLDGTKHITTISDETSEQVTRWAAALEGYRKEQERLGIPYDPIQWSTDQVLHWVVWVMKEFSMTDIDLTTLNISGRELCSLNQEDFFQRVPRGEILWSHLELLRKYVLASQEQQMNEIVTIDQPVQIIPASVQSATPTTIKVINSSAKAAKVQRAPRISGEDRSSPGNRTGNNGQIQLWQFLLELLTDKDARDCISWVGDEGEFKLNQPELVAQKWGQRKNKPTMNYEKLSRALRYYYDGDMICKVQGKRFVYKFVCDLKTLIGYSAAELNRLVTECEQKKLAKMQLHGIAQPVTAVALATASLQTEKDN
# How it was run: as §1
# [4] = biological target: T4, ERG (Homo sapiens, UniProt P11308 1-479); conditions: protein: recombinant; tags: N-terminal GST; dsDNA, one strand shown
# T4 sequence: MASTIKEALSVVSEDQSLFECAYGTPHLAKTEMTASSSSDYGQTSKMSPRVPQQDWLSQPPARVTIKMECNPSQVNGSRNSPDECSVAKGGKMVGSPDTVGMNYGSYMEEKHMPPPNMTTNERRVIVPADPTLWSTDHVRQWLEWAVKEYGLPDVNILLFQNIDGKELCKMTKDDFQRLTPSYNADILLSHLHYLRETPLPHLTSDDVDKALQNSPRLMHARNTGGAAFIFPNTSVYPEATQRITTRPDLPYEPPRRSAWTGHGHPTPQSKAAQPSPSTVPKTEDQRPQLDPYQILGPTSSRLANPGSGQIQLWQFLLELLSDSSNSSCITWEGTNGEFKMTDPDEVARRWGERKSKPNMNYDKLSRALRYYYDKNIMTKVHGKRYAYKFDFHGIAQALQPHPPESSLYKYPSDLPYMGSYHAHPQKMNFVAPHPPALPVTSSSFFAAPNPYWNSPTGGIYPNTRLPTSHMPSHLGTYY
# How it was run: as §1
# [5] = biological target: ELF1 (Homo sapiens, UniProt P32519 1-619); conditions: protein: recombinant; tags: N-terminal GST; dsDNA, one strand shown
# Sequence of ELF1 (P32519 whole entry): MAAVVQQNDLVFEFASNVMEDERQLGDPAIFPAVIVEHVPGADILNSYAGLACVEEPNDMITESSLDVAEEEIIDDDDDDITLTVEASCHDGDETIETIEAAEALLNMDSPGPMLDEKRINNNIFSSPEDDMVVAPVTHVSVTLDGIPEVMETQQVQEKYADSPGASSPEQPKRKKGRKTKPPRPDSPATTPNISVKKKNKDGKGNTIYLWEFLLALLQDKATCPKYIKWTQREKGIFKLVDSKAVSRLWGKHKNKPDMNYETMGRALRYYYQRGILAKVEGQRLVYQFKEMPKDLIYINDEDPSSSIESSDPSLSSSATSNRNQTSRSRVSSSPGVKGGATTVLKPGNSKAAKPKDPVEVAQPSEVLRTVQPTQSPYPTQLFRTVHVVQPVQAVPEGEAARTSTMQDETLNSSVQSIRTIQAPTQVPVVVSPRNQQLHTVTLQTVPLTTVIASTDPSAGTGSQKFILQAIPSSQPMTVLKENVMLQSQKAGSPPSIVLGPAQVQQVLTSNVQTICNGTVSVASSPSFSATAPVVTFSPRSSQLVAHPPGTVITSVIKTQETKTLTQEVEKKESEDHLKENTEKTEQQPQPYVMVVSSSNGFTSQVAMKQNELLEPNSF
# How it was run: as §1
# [6] = biological target: T5, EHF (Homo sapiens, UniProt Q9NZC4 1-300); conditions: protein: recombinant; tags: N-terminal GST; dsDNA, one strand shown
# T5 sequence: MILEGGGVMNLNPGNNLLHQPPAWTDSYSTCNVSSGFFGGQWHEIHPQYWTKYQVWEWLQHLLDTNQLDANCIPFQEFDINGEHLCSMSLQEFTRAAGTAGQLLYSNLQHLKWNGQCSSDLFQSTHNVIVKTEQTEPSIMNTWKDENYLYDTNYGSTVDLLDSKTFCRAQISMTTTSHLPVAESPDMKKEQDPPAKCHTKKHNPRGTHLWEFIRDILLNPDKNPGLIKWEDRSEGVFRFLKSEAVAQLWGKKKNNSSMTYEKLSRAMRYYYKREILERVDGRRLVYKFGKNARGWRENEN
# How it was run: as §1
# [7] = biological target: SPI1 (Homo sapiens, UniProt P17947 1-270); conditions: protein: recombinant; tags: N-terminal GST; dsDNA, one strand shown
# How it was run: as §1
# [8] = biological target: SPIB (Homo sapiens, UniProt Q01892 1-262); conditions: protein: recombinant; tags: N-terminal GST; dsDNA, one strand shown
# Sequence of SPIB (Q01892 whole entry): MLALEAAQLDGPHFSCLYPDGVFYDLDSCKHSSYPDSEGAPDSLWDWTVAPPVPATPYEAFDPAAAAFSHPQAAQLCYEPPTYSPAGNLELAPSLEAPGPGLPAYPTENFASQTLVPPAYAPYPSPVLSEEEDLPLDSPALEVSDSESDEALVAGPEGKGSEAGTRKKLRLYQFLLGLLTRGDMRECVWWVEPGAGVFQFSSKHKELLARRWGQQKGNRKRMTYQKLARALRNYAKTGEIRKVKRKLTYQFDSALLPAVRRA
# How it was run: as §1
# [9] = biological target: T6, ELK3 (Homo sapiens, UniProt P41970 1-407); conditions: protein: recombinant; tags: N-terminal GST; dsDNA, one strand shown
# T6 sequence: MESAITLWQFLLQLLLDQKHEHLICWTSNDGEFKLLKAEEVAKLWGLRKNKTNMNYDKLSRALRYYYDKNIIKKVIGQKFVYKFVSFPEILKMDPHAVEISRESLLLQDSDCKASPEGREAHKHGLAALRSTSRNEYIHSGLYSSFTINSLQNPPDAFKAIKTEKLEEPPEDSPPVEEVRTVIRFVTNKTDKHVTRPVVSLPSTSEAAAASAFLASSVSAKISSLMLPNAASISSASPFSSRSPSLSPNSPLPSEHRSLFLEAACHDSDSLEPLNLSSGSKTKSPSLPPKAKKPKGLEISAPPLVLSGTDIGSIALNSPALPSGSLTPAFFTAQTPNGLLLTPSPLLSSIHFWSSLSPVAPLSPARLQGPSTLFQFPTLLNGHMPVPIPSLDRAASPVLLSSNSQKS
# How it was run: as §1
# [10] = biological target: T7, FEV (Homo sapiens, UniProt Q99581 1-238); conditions: protein: recombinant; tags: N-terminal GST; dsDNA, one strand shown
# T7 sequence: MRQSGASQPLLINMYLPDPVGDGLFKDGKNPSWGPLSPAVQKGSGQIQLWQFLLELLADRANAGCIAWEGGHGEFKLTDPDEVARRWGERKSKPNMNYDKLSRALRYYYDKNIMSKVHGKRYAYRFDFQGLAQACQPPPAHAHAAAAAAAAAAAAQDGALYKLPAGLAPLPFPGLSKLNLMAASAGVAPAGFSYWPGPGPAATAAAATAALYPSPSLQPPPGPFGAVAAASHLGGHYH
# How it was run: as §1
# [11] = biological target: ETV5 (Homo sapiens, UniProt P41161 1-510); conditions: protein: recombinant; tags: N-terminal GST; dsDNA, one strand shown
# Sequence of ETV5 (P41161 whole entry): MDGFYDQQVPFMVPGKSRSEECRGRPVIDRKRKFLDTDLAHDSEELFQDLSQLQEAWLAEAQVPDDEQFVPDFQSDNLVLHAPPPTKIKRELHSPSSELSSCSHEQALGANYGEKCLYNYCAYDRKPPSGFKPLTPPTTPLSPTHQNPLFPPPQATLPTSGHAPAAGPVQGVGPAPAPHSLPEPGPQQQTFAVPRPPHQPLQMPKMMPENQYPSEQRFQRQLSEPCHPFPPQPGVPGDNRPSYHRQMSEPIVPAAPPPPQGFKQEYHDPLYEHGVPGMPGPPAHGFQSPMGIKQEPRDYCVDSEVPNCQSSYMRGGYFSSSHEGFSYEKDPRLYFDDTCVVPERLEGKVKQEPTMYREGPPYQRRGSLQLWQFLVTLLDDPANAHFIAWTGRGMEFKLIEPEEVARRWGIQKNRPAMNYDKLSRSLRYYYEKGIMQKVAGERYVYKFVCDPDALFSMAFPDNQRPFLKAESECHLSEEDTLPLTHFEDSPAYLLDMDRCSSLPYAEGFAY
# How it was run: as §1
# [12] = biological target: HSF1 (Homo sapiens, UniProt Q00613 1-529); conditions: protein: recombinant; tags: N-terminal GST; chain copies: 3; dsDNA, one strand shown
# Sequence of HSF1 (Q00613 whole entry): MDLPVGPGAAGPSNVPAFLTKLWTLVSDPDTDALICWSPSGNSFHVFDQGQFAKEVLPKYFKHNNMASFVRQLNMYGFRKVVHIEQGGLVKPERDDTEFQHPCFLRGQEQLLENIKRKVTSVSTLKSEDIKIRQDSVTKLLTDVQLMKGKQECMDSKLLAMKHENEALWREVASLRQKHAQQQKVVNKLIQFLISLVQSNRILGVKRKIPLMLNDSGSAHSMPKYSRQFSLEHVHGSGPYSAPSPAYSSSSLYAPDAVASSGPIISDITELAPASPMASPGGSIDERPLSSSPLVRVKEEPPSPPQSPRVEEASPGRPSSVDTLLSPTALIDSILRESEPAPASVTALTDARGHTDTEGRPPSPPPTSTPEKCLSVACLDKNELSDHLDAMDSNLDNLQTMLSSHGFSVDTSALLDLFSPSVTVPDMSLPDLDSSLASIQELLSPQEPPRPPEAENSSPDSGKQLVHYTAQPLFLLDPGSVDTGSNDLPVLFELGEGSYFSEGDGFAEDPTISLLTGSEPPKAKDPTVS
# How it was run: as §1
# [13] = biological target: T8, SPIC (Homo sapiens, UniProt Q8N5J4 1-248); conditions: protein: recombinant; tags: N-terminal GST; dsDNA, one strand shown
# T8 sequence: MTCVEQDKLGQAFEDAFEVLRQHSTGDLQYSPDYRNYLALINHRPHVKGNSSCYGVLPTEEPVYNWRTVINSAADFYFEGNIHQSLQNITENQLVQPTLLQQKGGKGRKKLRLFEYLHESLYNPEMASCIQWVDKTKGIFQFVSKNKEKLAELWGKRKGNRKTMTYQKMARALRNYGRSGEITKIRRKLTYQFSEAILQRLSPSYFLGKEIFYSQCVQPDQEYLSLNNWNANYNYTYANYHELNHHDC
# How it was run: as §1
# [14] = biological target: ELF4 (Homo sapiens, UniProt Q99607 1-663); conditions: protein: recombinant; tags: N-terminal GST; dsDNA, one strand shown
# Sequence of ELF4 (Q99607 whole entry): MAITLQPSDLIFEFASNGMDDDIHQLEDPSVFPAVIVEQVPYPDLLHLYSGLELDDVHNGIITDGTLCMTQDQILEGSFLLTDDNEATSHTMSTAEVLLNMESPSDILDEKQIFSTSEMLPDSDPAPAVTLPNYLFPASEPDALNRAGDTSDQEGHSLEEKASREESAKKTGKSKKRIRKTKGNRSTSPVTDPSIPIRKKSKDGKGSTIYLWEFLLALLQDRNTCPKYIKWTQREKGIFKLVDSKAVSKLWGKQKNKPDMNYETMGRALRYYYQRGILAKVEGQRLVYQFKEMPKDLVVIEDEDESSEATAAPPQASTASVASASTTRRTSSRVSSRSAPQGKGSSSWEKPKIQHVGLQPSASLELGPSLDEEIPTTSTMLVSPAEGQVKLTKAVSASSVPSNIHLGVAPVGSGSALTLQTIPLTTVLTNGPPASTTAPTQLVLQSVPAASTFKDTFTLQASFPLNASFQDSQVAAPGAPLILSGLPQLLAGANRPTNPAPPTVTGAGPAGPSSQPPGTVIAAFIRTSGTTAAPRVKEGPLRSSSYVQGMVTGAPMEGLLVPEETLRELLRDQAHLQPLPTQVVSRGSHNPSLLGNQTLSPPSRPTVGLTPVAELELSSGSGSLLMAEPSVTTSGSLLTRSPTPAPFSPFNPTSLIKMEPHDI
# How it was run: as §1
# [15] = biological target: T9, ELK4 (Homo sapiens, UniProt P28324-2 1-405); conditions: protein: recombinant; tags: N-terminal GST; dsDNA, one strand shown
# T9 sequence: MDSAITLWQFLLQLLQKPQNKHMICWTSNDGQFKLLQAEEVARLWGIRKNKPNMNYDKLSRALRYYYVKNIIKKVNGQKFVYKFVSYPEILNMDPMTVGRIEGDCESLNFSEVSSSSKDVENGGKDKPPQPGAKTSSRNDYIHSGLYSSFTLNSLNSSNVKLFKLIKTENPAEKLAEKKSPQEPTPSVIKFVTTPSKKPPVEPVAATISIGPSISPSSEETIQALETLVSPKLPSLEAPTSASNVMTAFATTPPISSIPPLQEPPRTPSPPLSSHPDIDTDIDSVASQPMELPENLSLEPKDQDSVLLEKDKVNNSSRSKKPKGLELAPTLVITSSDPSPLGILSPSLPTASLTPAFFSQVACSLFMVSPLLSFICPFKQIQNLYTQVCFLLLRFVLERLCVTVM
# How it was run: as §1
# [16] = biological target: T10, ETV2 (Homo sapiens, UniProt O00321 1-342); conditions: protein: recombinant; tags: N-terminal GST; dsDNA, one strand shown
# T10 sequence: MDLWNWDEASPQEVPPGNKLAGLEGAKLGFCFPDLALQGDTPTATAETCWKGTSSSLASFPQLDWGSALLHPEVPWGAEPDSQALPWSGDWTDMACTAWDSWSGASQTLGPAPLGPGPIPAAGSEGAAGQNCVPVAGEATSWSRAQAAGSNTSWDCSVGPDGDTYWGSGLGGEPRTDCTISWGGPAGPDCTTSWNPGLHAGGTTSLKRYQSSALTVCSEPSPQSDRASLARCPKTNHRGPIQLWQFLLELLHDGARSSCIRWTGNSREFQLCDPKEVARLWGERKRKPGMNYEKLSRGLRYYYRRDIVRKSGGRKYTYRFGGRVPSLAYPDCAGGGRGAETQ
# How it was run: as §1
# [17] = biological target: T11, ELF3 (Homo sapiens, UniProt P78545 1-371); conditions: protein: recombinant; tags: N-terminal GST; dsDNA, one strand shown
# T11 sequence: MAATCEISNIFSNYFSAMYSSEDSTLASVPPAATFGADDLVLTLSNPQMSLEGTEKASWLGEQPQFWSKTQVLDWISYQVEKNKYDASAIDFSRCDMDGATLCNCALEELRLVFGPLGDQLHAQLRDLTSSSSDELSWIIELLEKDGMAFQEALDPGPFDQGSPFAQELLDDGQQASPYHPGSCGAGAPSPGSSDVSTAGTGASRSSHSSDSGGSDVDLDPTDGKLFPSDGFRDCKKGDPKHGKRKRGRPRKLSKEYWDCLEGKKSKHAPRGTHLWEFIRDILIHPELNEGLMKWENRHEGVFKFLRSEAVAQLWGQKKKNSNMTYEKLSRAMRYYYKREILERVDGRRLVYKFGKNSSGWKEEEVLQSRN
# How it was run: as §1
# [18] = biological target: CRX (Homo sapiens, UniProt O43186 1-299); conditions: protein: recombinant; tags: N-terminal GST; dsDNA, one strand shown
# Sequence of CRX (O43186 whole entry): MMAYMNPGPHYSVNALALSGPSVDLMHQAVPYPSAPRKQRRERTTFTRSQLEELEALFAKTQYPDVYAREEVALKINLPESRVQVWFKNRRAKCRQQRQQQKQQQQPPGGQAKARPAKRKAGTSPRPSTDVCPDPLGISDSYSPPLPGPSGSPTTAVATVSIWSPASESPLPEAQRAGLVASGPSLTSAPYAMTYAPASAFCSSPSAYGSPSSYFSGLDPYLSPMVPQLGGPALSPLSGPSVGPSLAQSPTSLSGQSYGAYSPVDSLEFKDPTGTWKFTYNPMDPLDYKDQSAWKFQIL
# How it was run: as §1
# [19] = biological target: ETV1 (Homo sapiens, UniProt P50549 1-477); conditions: protein: recombinant; tags: N-terminal GST; dsDNA, one strand shown
# Sequence of ETV1 (P50549 whole entry): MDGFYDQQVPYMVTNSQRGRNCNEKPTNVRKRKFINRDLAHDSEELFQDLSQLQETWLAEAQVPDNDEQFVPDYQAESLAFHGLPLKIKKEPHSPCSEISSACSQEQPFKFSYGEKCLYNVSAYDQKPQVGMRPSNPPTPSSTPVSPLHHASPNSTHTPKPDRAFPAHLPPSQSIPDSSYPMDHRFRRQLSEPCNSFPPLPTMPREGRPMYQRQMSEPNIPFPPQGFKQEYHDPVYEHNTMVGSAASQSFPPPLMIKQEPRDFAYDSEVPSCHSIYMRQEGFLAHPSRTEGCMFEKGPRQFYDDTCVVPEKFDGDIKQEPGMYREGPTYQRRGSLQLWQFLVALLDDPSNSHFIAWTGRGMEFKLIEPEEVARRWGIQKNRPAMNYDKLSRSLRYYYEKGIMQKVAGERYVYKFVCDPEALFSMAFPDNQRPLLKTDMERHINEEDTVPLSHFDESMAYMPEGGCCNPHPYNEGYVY
# How it was run: as §1
sequence,measurement,setting,value
TGATGC,binding signal,[1],"1.49 fold enrichment (6-mer frequency, TF over GST control)"
same,binding signal,[2],"1.63 fold enrichment (6-mer frequency, TF over GST control)"
same,binding signal,[3],"1.65 fold enrichment (6-mer frequency, TF over GST control)"
same,binding signal,[4],"1.4 fold enrichment (6-mer frequency, TF over GST control)"
same,binding signal,[5],"1.64 fold enrichment (6-mer frequency, TF over GST control)"
same,binding signal,[6],"1.58 fold enrichment (6-mer frequency, TF over GST control)"
same,binding signal,[7],"1.42 fold enrichment (6-mer frequency, TF over GST control)"
same,binding signal,[8],"1.47 fold enrichment (6-mer frequency, TF over GST control)"
same,binding signal,[9],"1.72 fold enrichment (6-mer frequency, TF over GST control)"
same,binding signal,[10],"1.44 fold enrichment (6-mer frequency, TF over GST control)"
same,binding signal,[11],"1.49 fold enrichment (6-mer frequency, TF over GST control)"
same,binding signal,[12],"1.27 fold enrichment (6-mer frequency, TF over GST control)"
same,binding signal,[13],"1.72 fold enrichment (6-mer frequency, TF over GST control)"
same,binding signal,[14],"1.66 fold enrichment (6-mer frequency, TF over GST control)"
same,binding signal,[15],"1.6 fold enrichment (6-mer frequency, TF over GST control)"
same,binding signal,[16],"1.49 fold enrichment (6-mer frequency, TF over GST control)"
same,binding signal,[17],"1.71 fold enrichment (6-mer frequency, TF over GST control)"
same,binding signal,[18],"1.34 fold enrichment (6-mer frequency, TF over GST control)"
same,binding signal,[19],"1.55 fold enrichment (6-mer frequency, TF over GST control)"
